Assay results published in PubChem BioAssay (NCATS).
Results filed as inconclusive are left out. A call without a number means that no potency is given here. A number with no mark means an inactive call. Calls of active or inactive are those of the source. Calls follow the shape of the dose curve; as a rule, active = well fitted curve in the direction sought with a large enough effect; inconclusive = small, poorly fitted or top-dose-only effect, or another doubt; inactive = no such curve, though single readings can be large; an effect the other way counts as inactive or inconclusive.

Tested on: not listed separately
Test: qHTS to identify inhibitors of the type 1 interferon - major histocompatibility complex class I in skeletal muscle: primary screen against the NCATS Pharmaceutical Collection (AID 1347407);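 also: luminescence of HiBiT knocked into endogenous HLA-B as interferon-induced MHC class I level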
Settings: human skeletal muscle cells, IFN-b-induced MHC-I HiBiT luminescence, 24 h; series mostly up to 45.9 µM
Procedure, shortened: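 Cells were seeded with 4 ng/ml IFN-beta, incubated 1 h, then dosed with compounds over eight 1:5 steps up to 46 uM final. After 24 h at 37 C, HiBiT lytic reagent was added and luminescence read after 10 min lysis in the dark.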
In the case of `COc1ccc2c(c1)c1c3n2CCN(C)C3=NCC1`, the Potency is reported as “inactive”. For `O=C(O)Cc1csc(-c2ccc(Cl)cc2)n1`, the Potency was “inactive”. For `CCCCCCCCCCCCCCCC(=O)O`, the Potency was “inactive”. With `C=C[C@@]1(C)CC(=O)[C@]2(O)[C@@]3(C)[C@@H](O)CCC(C)(C)[C@@H]3[C@H](O)[C@H](OC(C)=O)[C@@]2(C)O1` the Potency was “inactive”. In the case of `COc1cc(C(=O)N2CCCCCCC2)cc(OC)c1OC`, the Potency is reported as “inactive”. With `c1ccc(-c2nc[nH]c2-c2ccccc2)cc1` the Potency was “inactive”. `CCN[C@@H]1C[C@H](N)[C@@H](OC2OC(CN)=CCC2N)[C@H](O)[C@H]1O[C@H]1OC[C@](C)(O)[C@H](NC)[C@H]1O` (stereo partly drawn) gave an activity change, negative = inhibition of 4.01% [at 0.727 µM]. For `CCCCN=C(N)N=C(N)N`, the Potency was “inactive”. With `Cc1cc(NS(=O)(=O)c2ccc(N)cc2)nc(C)n1` the Potency was “inactive”. In the case of `O=C1OC(CN2CCOCC2)CN1/N=C/c1ccc([N+](=O)[O-])o1` (stereo not drawn), the Potency is reported as “inactive”. For `CC(C)NCC(O)c1ccc2ccccc2c1` (stereo not drawn), the Potency was “inactive”. In the case of `CCOc1ccc(NC(C)=O)cc1`, the Potency is reported as “inactive”. For `CCOC(=O)[C@@](C)(N)Cc1ccc(O)c(O)c1`, the Potency was “inactive”. For `CC(C)(C)NC[C@H](O)COc1cccc2c1CCCC2=O`, the Potency was “inactive”. With `O=C(N/N=C/c1ccc([N+](=O)[O-])o1)c1ccc(O)cc1` the Potency was “inactive”.

Target: Protein phosphatase 1D (Homo sapiens) (UniProt O15297)
Sequence (O15297 whole entry, looked up): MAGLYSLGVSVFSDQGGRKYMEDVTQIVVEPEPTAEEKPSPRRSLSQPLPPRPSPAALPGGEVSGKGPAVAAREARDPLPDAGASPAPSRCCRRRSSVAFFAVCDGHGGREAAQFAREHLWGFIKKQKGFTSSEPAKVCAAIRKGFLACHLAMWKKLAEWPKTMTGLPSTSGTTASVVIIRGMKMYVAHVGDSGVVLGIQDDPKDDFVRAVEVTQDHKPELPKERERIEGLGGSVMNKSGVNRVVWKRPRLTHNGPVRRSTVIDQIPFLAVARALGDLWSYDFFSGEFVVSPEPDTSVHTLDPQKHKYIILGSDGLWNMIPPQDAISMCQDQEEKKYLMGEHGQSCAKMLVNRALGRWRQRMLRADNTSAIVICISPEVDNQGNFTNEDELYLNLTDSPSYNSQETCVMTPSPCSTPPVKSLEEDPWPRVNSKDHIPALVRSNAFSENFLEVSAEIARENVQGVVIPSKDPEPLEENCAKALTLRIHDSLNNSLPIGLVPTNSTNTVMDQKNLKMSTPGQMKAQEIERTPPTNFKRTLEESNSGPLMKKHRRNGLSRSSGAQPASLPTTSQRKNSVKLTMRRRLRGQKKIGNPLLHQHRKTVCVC
Test: RapidFire Mass Spectrometry qHTS Assay for Modulators of WT P53-Induced Phosphatase 1 (WIP1) (AID 1347424);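 also: amount of dephosphorylated VEPPL-S-QETFS peptide product formed by WIP1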
Settings: WIP1 dephosphorylation of phosphopeptide, RapidFire MS; series mostly up to 63 µM
Procedure, shortened: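 10 nM WIP1 + cpd, 1 h RT; + 2 uM VEPPL-pS-QETFS, 5 min RT; stop 0.5% formic acid; labelled product standard 1 uM; RapidFire MS. Buffer 50 mM Tris pH 7.5, 30 mM MgCl2, 1 mM TCEP.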
For `FC(F)(F)C(F)(F)C(F)(F)C(F)(F)C(F)(F)C(F)(F)C(F)(F)C(F)(F)Br`, the Potency was “inactive”. With `CCCCc1cc2ccccc2c(OCCN(C)C)n1` the Potency was “inactive”. In the case of `Cc1ccc(S(=O)(=O)NC(=O)NC2CCCC2)cc1`, the Potency is reported as “inactive”. In the case of `COc1ccc(C(=O)c2ccccc2O)c(O)c1`, the Potency is reported as “inactive”. With `CCOC(=O)C(C#N)=C(c1ccccc1)c1ccccc1` the Potency was “inactive”. For `Nc1nc(-c2ccccc2)c(Br)c(=O)[nH]1`, the Potency was “inactive”. In the case of `O=[N+]([O-])c1cccc(S(=O)(=O)NCCNS(=O)(=O)c2cccc([N+](=O)[O-])c2)c1`, the Potency is reported as “inactive”. For `CN(C)CCOC(=O)C(c1ccccc1)C1(O)CCCC1` (stereo not drawn), the Potency was “inactive”. In the case of `CCCCCCCCOc1ccc(C(=O)c2ccccc2)c(O)c1`, the Potency is reported as “inactive”. With `COc1cc(N)c(Cl)cc1C(=O)NC1CCN(Cc2ccccc2)CC1` the Potency was “inactive”. For `Nc1ccc(S(=O)(=O)NCc2ccccc2)cc1`, the Potency was “inactive”. For `CCc1cc(Cl)c(OC)c(C(=O)NC[C@@H]2CCCN2CC)c1O`, the Potency was “inactive”. For `OCc1ccccn1`, the Potency was “inactive”. In the case of `Cc1cccc(C)c1NC(=O)c1ccccc1C(=O)O`, the Potency is reported as “inactive”. For `COc1cc(O)c(C(=O)c2ccccc2)cc1S(=O)(=O)O`, the Potency was “inactive”. With `CCc1nn(CCCN2CCN(c3cccc(Cl)c3)CC2)c(=O)n1CCOc1ccccc1` the Potency was “inactive”. In the case of `OC1C(O)C(O)C(O)C(O)C1O` (stereo not drawn), the Potency is reported as “inactive”. With `CC(=O)Nc1ccc(OCC(O)CNC(C)C)cc1` (stereo not drawn) the Potency was “inactive”. In the case of `O=C(NCCc1c[nH]c2ccccc12)c1cccnc1`, the Potency is reported as “inactive”. For `Cc1cccc(C)c1NC(=O)CN1CCCCCC1`, the Potency was “inactive”. With `CN1CCc2cccc3c2[C@H]1Cc1ccc(O)c(O)c1-3` the Potency was “inactive”. In the case of `COc1ccc2c(c1)c1c3n2CCN(C)C3=NCC1`, the Potency is reported as “inactive”. For `O=C(O)Cc1csc(-c2ccc(Cl)cc2)n1`, the Potency was “inactive”. In the case of `CCCCCCCCCCCCCCCC(=O)O`, the Potency is reported as “inactive”. With `C=C[C@@]1(C)CC(=O)[C@]2(O)[C@@]3(C)[C@@H](O)CCC(C)(C)[C@@H]3[C@H](O)[C@H](OC(C)=O)[C@@]2(C)O1` the Potency was “inactive”. With `COc1cc(C(=O)N2CCCCCCC2)cc(OC)c1OC` the Potency was “inactive”. For `c1ccc(-c2nc[nH]c2-c2ccccc2)cc1`, the Potency was “inactive”. For `CCN[C@@H]1C[C@H](N)[C@@H](OC2OC(CN)=CCC2N)[C@H](O)[C@H]1O[C@H]1OC[C@](C)(O)[C@H](NC)[C@H]1O` (stereo partly drawn), the activity change, negative = inhibition was -11.3% [at 0.505 µM].
